Results reported in PubChem BioAssay (NCI).
Compounds without any hit were thinned out: in the full panel of roughly 79,000, 15% have a hit. A number with no mark means an inactive call. Activity calls are given as the source filed them. No stated cut-off is given here; in the data, active means growth inhibition above about 70%; inactive means the rest.

Key:
[1] = NCI Yeast Anticancer Drug Screen. Data for the rad50 strain (AID 155);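 further: 0% = growth of vehicle-only cultures of the same strain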; details: S. cerevisiae rad50 strain growth inhibition, hits give high values
Method in brief: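 Growth of the mutant yeast was measured after compound exposure and referenced to vehicle-treated cultures.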

[2] = NCI Yeast Anticancer Drug Screen. Data for the mec2-1 strain (AID 157); details: S. cerevisiae mec2-1 strain, hits give high values
Method in brief: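 Using mec2-1 yeast: add compound, measure growth, express inhibition versus vehicle-treated cultures.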

[3] = NCI Yeast Anticancer Drug Screen. Data for the sgs1 mgt1 strain (AID 161);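 further: 0% = growth of cultures given vehicle only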; details: S. cerevisiae sgs1 mgt1 strain, hits give high values
Method in brief: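 This yeast growth screen uses a strain with defined DNA-repair lesions; compound-treated growth is compared with vehicle-treated growth.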

[4] = NCI Yeast Anticancer Drug Screen. Data for the cln2 rad14 strain (AID 165);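 further: 0% = growth equal to vehicle treated cultures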; details: S. cerevisiae cln2 rad14 strain, hits give high values
Method in brief: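 Yeast strain cln2 rad14, bearing defects in cell cycle control and DNA repair, serves as the test system; values reflect growth inhibition compared with vehicle.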

[5] = NCI Yeast Anticancer Drug Screen. Data for the bub3 strain (AID 167); details: S. cerevisiae bub3 mutant strain, hits give high values
Method in brief: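 Whole-cell yeast assay. The mutant strain was incubated with compounds, and growth inhibition was determined by comparison with vehicle-treated cells.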

[6] = NCI Yeast Anticancer Drug Screen. Data for the mlh1 rad18 strain (AID 175); details: S. cerevisiae mlh1 rad18 strain growth inhibition, hits give high values
Method in brief: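 Steps: expose repair-defective yeast to compound; measure growth; express inhibition against vehicle-treated controls.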

[7] = at 5.0 µM (retest, dose inferred, filed as 0.5)
[8] = at 50.0 µM (retest, dose inferred, filed as 5.0)

| SMILES | growth inhibition [1, 7] | growth inhibition [1, 8] | growth inhibition ([1]; at 50.0 µM) | growth inhibition [2, 7] | growth inhibition [2, 8] | growth inhibition ([2]; at 50.0 µM) | growth inhibition [3, 7] | growth inhibition [3, 8] | growth inhibition ([3]; at 50.0 µM) | growth inhibition [4, 7] | growth inhibition [4, 8] | growth inhibition ([4]; at 50.0 µM) | growth inhibition [5, 7] | growth inhibition [5, 8] | growth inhibition ([5]; at 50.0 µM) | growth inhibition [6, 7] | growth inhibition [6, 8] | growth inhibition ([6]; at 50.0 µM) |
| --- | --- | --- | --- | --- | --- | --- | --- | --- | --- | --- | --- | --- | --- | --- | --- | --- | --- | --- |
| N/N=C(/N)SCCCCCCCCCCS/C(N)=N/N | -6% | 5% | 21.4% | -4% | 78% (active) | 48.5% | -35% | 76% (active) | 82.3% (active) | -10% | -28% | 51.9% | -6% | 7% | 15.2% | -8% | 39% | 79.8% (active) |
| CC(C)(C)c1cc(C2c3cc4c(cc3OC(O)(CO)C2C(=O)O)OCO4)cc(C(C)(C)C)c1O (configuration not stated) (tested in a mixture with another compound) | -23% | 39% | 49.9% | -6% | 61% | 50.1% | -20% | 50% | 37% | 5% | 68% | 72.1% (active) | -10% | 63% | 55% | 11% | 73% (active) | 52.6% |
| N#CC(Cl)CS(=O)(=O)c1ccccc1 (configuration not stated) | 81% (active) | 100% (active) | 99.5% (active) | 96% (active) | 100% (active) | 99.5% (active) | 31% | 99% (active) | 99.5% (active) | 49% | 99% (active) | 99.2% (active) | 95% (active) | 100% (active) | 95.2% (active) | 88% (active) | 100% (active) | 99.5% (active) |
| N=C(N)SC1c2ccccc2-c2ccc(N)cc21 (configuration not stated) | 17% | 95% (active) | 98% (active) | 4% | 75% (active) | 98.4% (active) | -1% | 77% (active) | 98.5% (active) | -4% | 81% (active) | 96.8% (active) | 0% | 86% (active) | 97% (active) | 12% | 95% (active) | 97.8% (active) |
| NC(=O)C#CC#CC#CCO | 11% | 62% | 92.8% (active) | 24% | 62% | 94.8% (active) | 18% | 78% (active) | 94% (active) | 25% | 39% | 91.8% (active) | 38% | 77% (active) | 93.5% (active) | 19% | 67% | 92.7% (active) |
| O=[N+]([O-])c1c(Cl)cccc1-c1c[nH]cc1Cl | 12% | 99% (active) | 92.8% (active) | 25% | 98% (active) | 93.4% (active) | 19% | 100% (active) | 93.5% (active) | -1% | 99% (active) | 90.9% (active) | 6% | 99% (active) | 92.2% (active) | 44% | 99% (active) | 37.8% |
| O=c1oc2ccccc2c(O)c1/C=N/C(=S)NCCc1ccccc1 | 29% | 88% (active) | -11.6% | 30% | 95% (active) | -22.4% | 32% | 92% (active) | -6.05% | 26% | 40% | -27.8% | 44% | 96% (active) | -10.2% | 32% | 93% (active) | -5.75% |
| CC[N+](C)(CC)CCC(=O)/C=C/c1ccccc1 | 15% | 54% | 87.5% (active) | 11% | 69% | 93% (active) | 5% | 55% | 88.6% (active) | 16% | 49% | 53.1% | 3% | 74% (active) | 76.5% (active) | 11% | 46% | -47.8% |
| CCOC(=O)/C=C(\NC1CC(OC2C[C@](O)(C(C)=O)Cc3c(O)c4c(c(O)c32)C(=O)c2c(OC)cccc2C4=O)OC(C)C1O)C(=O)OCC (some centres not stated) | 44% | 95% (active) | 68.8% | 28% | 97% (active) | 74.3% (active) | 40% | 95% (active) | 90.5% (active) | 44% | 92% (active) | 88.7% (active) | 43% | 97% (active) | 87.5% (active) | 34% | 96% (active) | 87.5% (active) |
| Clc1ccc(Cl)c(SCCCN2CCNCC2)c1 | 36% | 65% | 79.7% (active) | 0% | 32% | 48.2% | 35% | 65% | 54.2% | 6% | 39% | 40% | 18% | 59% | 82.4% (active) | 23% | 43% | 74.4% (active) |
| ClCCOCCOc1c(Cl)cc(Cl)c(Cl)c1Cl | 6% | 12% | 58.4% | 0% | 13% | 27.6% | 9% | 58% | 43.5% | 4% | -11% | -26.7% | 3% | 14% | 59.6% | 9% | 26% | 71% (active) |
| [N-]=[N+]=Nc1ccc(SN2C(=O)c3ccccc3C2=O)cc1 | 29% | 98% (active) | 90.7% (active) | 23% | 95% (active) | 88.4% (active) | 6% | 98% (active) | 92.5% (active) | 3% | 67% | 63.1% | 1% | 44% | 95.4% (active) | 10% | 95% (active) | 73.3% (active) |
| COc1ccc(C2c3cc4c(cc3OC(C)(O)C2C)OCO4)cc1 (configuration not stated) | 5% | 94% (active) | 98.8% (active) | 8% | 94% (active) | 95.4% (active) | 8% | 92% (active) | 92% (active) | 8% | 84% (active) | 97.5% (active) | -2% | 96% (active) | 98.3% (active) | -2% | 93% (active) | 98.5% (active) |
| CN1C(=O)c2cccc3c([N+](=O)[O-])ccc(c23)C1=O | -2% | 55% | 79.3% (active) | -30% | 65% | 17% | 3% | 68% | 73.2% (active) | 10% | 84% (active) | 56.1% | -9% | 80% (active) | 10.2% | 15% | 75% (active) | 27.6% |
| COc1ccccc1NC(=O)/C(=C\N1C(=O)/C(=C/c2cc(OC)c(OC)c(OC)c2)SC1=S)C(C)=O | -11% | 9% | 46% | -12% | 14% | 13.4% | -8% | 35% | 74.2% (active) | -28% | 7% | 8.6% | -21% | -12% | 27.9% | -39% | 25% | 49.7% |
| CCOC(=O)/C=C(/Cl)C(=O)OCC | 12% | 98% (active) | 98.5% (active) | 5% | 99% (active) | 99.4% (active) | 7% | 98% (active) | 99.5% (active) | 1% | 99% (active) | 99% (active) | 18% | 99% (active) | 99.2% (active) | 6% | 99% (active) | 99.1% (active) |
| CN(Cc1ccccc1)CC(O)c1ccc(/C=C/c2ccc(Cl)cc2)cc1 (configuration not stated) | 55% | 66% | 86.1% (active) | 38% | 66% | 65.5% | 87% (active) | 92% (active) | 95.9% (active) | 52% | 64% | 87.6% (active) | 68% | 82% (active) | 69.6% | 56% | 73% (active) | 86.2% (active) |
| CCN1/C(=C/C(C)=C/c2sc3ccccc3[n+]2CC)Sc2ccccc21 | 98% (active) | 97% (active) | 92% (active) | 97% (active) | 100% (active) | 94% (active) | 98% (active) | 100% (active) | 94% (active) | 97% (active) | 99% (active) | 93.7% (active) | 98% (active) | 99% (active) | 92.8% (active) | 98% (active) | 99% (active) | 92% (active) |
| CCN(CC)c1ccc(Cl)c2c1C(O)(C(C)C)C2(C)C (configuration not stated) | -20% | 96% (active) | 88.2% (active) | 9% | 97% (active) | 92.4% (active) | 1% | 97% (active) | 89.7% (active) | 24% | 98% (active) | 89.3% (active) | 14% | 98% (active) | 89.8% (active) | 17% | 98% (active) | 87.5% (active) |
